Sequences and labels used below:
T1: RBFOX1 RRM RbFoxmut (Fox-RRM*) (Homo sapiens, UniProt Q9NWB1 109-208, R118D;E147R;N151S;E152T)
T1 sequence: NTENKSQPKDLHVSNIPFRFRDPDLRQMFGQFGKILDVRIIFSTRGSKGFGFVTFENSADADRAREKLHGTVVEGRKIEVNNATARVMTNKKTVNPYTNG

B1: CCUCACA (DNA:RNA)
RNA: GGGAGACCGGAAUUCAGAUUGUCCCCUCACAUUAAAUCCCGUCGUAGCCACCA
DNA 1: CAATCTGAATTCCGGTCTCCC
DNA 2: TGGTGGCTACGACGGGATT
B2: GUUUGUC (DNA:RNA)
RNA: B1 RNA with C25G, C26U, C28U, A29G, C30U, A31C
DNA 1: CAATCTGAATTCCGGTCTCCC
DNA 2: TGGTGGCTACGACGGGATT
B3: GGCUUGC (DNA:RNA)
RNA: GGGAGACCGGAAUUCAGAUUGUCCGGCUUGCUUAAAUCCCGUCGUAGCCACCA
DNA 1: CAATCTGAATTCCGGTCTCCC
DNA 2: TGGTGGCTACGACGGGATT
B4: GGAUUGA (DNA:RNA)
RNA: B3 RNA with C27A, C31A
DNA 1: CAATCTGAATTCCGGTCTCCC
DNA 2: TGGTGGCTACGACGGGATT
B5: GUCUUAA (DNA:RNA)
RNA: B3 RNA with G26U, G30A, C31A
DNA 1: CAATCTGAATTCCGGTCTCCC
DNA 2: TGGTGGCTACGACGGGATT
B6: GCUUGUC (DNA:RNA)
RNA: B3 RNA with G26C, C27U, U29G, G30U
DNA 1: CAATCTGAATTCCGGTCTCCC
DNA 2: TGGTGGCTACGACGGGATT
B7: GUCUUGU (DNA:RNA)
RNA: B3 RNA with G26U, C31U
DNA 1: CAATCTGAATTCCGGTCTCCC
DNA 2: TGGTGGCTACGACGGGATT
B8: GUCUUGC (DNA:RNA)
RNA: B3 RNA with G26U
DNA 1: CAATCTGAATTCCGGTCTCCC
DNA 2: TGGTGGCTACGACGGGATT
B9: GUCUUGA (DNA:RNA)
RNA: B3 RNA with G26U, C31A
DNA 1: CAATCTGAATTCCGGTCTCCC
DNA 2: TGGTGGCTACGACGGGATT
B10: GUCGUCU (DNA:RNA)
RNA: B3 RNA with G26U, U28G, G30C, C31U
DNA 1: CAATCTGAATTCCGGTCTCCC
DNA 2: TGGTGGCTACGACGGGATT
B11: UCGUGCG (DNA:RNA)
RNA: B1 RNA with C25U, U27G, C28U, A29G, A31G
DNA 1: CAATCTGAATTCCGGTCTCCC
DNA 2: TGGTGGCTACGACGGGATT
B12: UCGCCAG (DNA:RNA)
RNA: B1 RNA with C25U, U27G, A29C, C30A, A31G
DNA 1: CAATCTGAATTCCGGTCTCCC
DNA 2: TGGTGGCTACGACGGGATT
B13: ACGUCCU (DNA:RNA)
RNA: B1 RNA with C25A, U27G, C28U, A29C, A31U
DNA 1: CAATCTGAATTCCGGTCTCCC
DNA 2: TGGTGGCTACGACGGGATT
B14: AACCAGA (DNA:RNA)
RNA: B1 RNA with C25A, C26A, U27C, C30G
DNA 1: CAATCTGAATTCCGGTCTCCC
DNA 2: TGGTGGCTACGACGGGATT
B15: CAAACUC (DNA:RNA)
RNA: B1 RNA with C26A, U27A, C28A, A29C, C30U, A31C
DNA 1: CAATCTGAATTCCGGTCTCCC
DNA 2: TGGTGGCTACGACGGGATT
B16: AGAAGAU (DNA:RNA)
RNA: B3 RNA with G25A, C27A, U28A, U29G, G30A, C31U
DNA 1: CAATCTGAATTCCGGTCTCCC
DNA 2: TGGTGGCTACGACGGGATT
B17: UCCCCGG (DNA:RNA)
RNA: B1 RNA with C25U, U27C, A29C, C30G, A31G
DNA 1: CAATCTGAATTCCGGTCTCCC
DNA 2: TGGTGGCTACGACGGGATT
B18: AAAAAGC (DNA:RNA)
RNA: B3 RNA with G25A, G26A, C27A, U28A, U29A
DNA 1: CAATCTGAATTCCGGTCTCCC
DNA 2: TGGTGGCTACGACGGGATT
B19: AAAUUGC (DNA:RNA)
RNA: B3 RNA with G25A, G26A, C27A
DNA 1: CAATCTGAATTCCGGTCTCCC
DNA 2: TGGTGGCTACGACGGGATT
B20: GCGCACG (DNA:RNA)
RNA: B1 RNA with C25G, U27G, A31G
DNA 1: CAATCTGAATTCCGGTCTCCC
DNA 2: TGGTGGCTACGACGGGATT
B21: ACGCACG (DNA:RNA)
RNA: B1 RNA with C25A, U27G, A31G
DNA 1: CAATCTGAATTCCGGTCTCCC
DNA 2: TGGTGGCTACGACGGGATT
B22: GCACGUA (DNA:RNA)
RNA: B1 RNA with C25G, U27A, A29G, C30U
DNA 1: CAATCTGAATTCCGGTCTCCC
DNA 2: TGGTGGCTACGACGGGATT
B23: GCACGUG (DNA:RNA)
RNA: B1 RNA with C25G, U27A, A29G, C30U, A31G
DNA 1: CAATCTGAATTCCGGTCTCCC
DNA 2: TGGTGGCTACGACGGGATT
B24: ACGUCCG (DNA:RNA)
RNA: B1 RNA with C25A, U27G, C28U, A29C, A31G
DNA 1: CAATCTGAATTCCGGTCTCCC
DNA 2: TGGTGGCTACGACGGGATT
B25: CGCACCG (DNA:RNA)
RNA: B1 RNA with C26G, U27C, C28A, A29C, A31G
DNA 1: CAATCTGAATTCCGGTCTCCC
DNA 2: TGGTGGCTACGACGGGATT
B26: GUCCACG (DNA:RNA)
RNA: B1 RNA with C25G, C26U, U27C, A31G
DNA 1: CAATCTGAATTCCGGTCTCCC
DNA 2: TGGTGGCTACGACGGGATT
B27: CCGCACG (DNA:RNA)
RNA: B1 RNA with U27G, A31G
DNA 1: CAATCTGAATTCCGGTCTCCC
DNA 2: TGGTGGCTACGACGGGATT
B28: GCACGUC (DNA:RNA)
RNA: B1 RNA with C25G, U27A, A29G, C30U, A31C
DNA 1: CAATCTGAATTCCGGTCTCCC
DNA 2: TGGTGGCTACGACGGGATT
B29: GCACGAA (DNA:RNA)
RNA: B1 RNA with C25G, U27A, A29G, C30A
DNA 1: CAATCTGAATTCCGGTCTCCC
DNA 2: TGGTGGCTACGACGGGATT
B30: GCACGCG (DNA:RNA)
RNA: B1 RNA with C25G, U27A, A29G, A31G
DNA 1: CAATCTGAATTCCGGTCTCCC
DNA 2: TGGTGGCTACGACGGGATT
B31: GCACGAG (DNA:RNA)
RNA: B1 RNA with C25G, U27A, A29G, C30A, A31G
DNA 1: CAATCTGAATTCCGGTCTCCC
DNA 2: TGGTGGCTACGACGGGATT

Positions count from the first letter of the chain named. In all, about 16,000 sequences were measured (“ka relative to ugcaugu”: median about 0.096, highest 2% from about 0.35 on). Only a selection was taken, and the highest values are over-represented in it overall.

In the test the target is T1, RBFOX1 RRM RbFoxmut (Fox-RRM*). Nature of the test: EMSA; HiTS-Eq, 1 nM pool, 10 min; buffer printed only for the single-RNA assays: 10 mM Tris pH 7.5, 150 mM NaCl, 3.4 mM EDTA, 0.001% NP-40, 30 C. The conditions noted are these: tags: His6 N-terminal (pET28a); label: 5' 32P. Put shortly: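 Relative association constants, normalised to the cognate motif, were derived by comparing read counts of each RNA species with those of the control reaction. The RNA sequenced was the free fraction, separated by 8% native PAGE after a 10 min equilibration in 50 µL of 1 nM 5′-radiolabelled RNA (7 randomized nucleotides) with increasing concentrations of purified wild-type or mutant RbFox RRM.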
On the technique in general: A gel shift assay detects complexes by their altered migration in electrophoresis.
Take B1: the binding signal is 0.108 KA relative to UGCAUGU.
As to B2, the binding signal was 0.305 KA relative to UGCAUGU.
To B3 belongs 0.199 KA relative to UGCAUGU.
With B4, the binding signal was 0.278 KA relative to UGCAUGU.
To B5 belongs 0.0967 KA relative to UGCAUGU.
To B6 belongs 0.248 KA relative to UGCAUGU; to B7, 0.639 KA relative to UGCAUGU; to B8, 0.502 KA relative to UGCAUGU.
For B9, the binding signal was 0.407 KA relative to UGCAUGU.
Next, B10: 0.0809 KA relative to UGCAUGU; B11: 0.147 KA relative to UGCAUGU.
Next, B12: 0.0961 KA relative to UGCAUGU; B13: 0.0891 KA relative to UGCAUGU; B14: 0.107 KA relative to UGCAUGU.
Next, B15: 0.0603 KA relative to UGCAUGU; B16: 0.0749 KA relative to UGCAUGU.
In the case of B17, the binding signal is 0.0768 KA relative to UGCAUGU.
To B18 belongs 0.0699 KA relative to UGCAUGU.
To B19 belongs 0.0959 KA relative to UGCAUGU.
To B20 belongs 0.397 KA relative to UGCAUGU.
On to B21, for which the binding signal is 0.354 KA relative to UGCAUGU.
Turning to B22, the binding signal is 0.382 KA relative to UGCAUGU.
Next, B23: 0.324 KA relative to UGCAUGU.
B24: the binding signal is 0.121 KA relative to UGCAUGU.
Next, B25: 0.17 KA relative to UGCAUGU.
On to B26, for which the binding signal is 0.114 KA relative to UGCAUGU.
To B27 belongs 0.236 KA relative to UGCAUGU; to B28, 0.117 KA relative to UGCAUGU.
For the molecule B29, the binding signal was 0.256 KA relative to UGCAUGU.
To B30 belongs 0.184 KA relative to UGCAUGU.
Next, B31: 0.405 KA relative to UGCAUGU.
